Compound activity as filed in PubChem.
Only some compounds are listed: those with a hit (about 6% of all), similar ones and a draw of the others.
D3 antag: D3 dopamine receptor (human) antagonism. P35462. D3R cells, DiscoveRx beta-arrestin luminescence, antagonist mode; stronger effect = lower value. max response, negative = inhibition, %. hit rate 2.5% among 360,000; in the data active = max response below about -50%
Target sequence (P35462 whole entry, looked up): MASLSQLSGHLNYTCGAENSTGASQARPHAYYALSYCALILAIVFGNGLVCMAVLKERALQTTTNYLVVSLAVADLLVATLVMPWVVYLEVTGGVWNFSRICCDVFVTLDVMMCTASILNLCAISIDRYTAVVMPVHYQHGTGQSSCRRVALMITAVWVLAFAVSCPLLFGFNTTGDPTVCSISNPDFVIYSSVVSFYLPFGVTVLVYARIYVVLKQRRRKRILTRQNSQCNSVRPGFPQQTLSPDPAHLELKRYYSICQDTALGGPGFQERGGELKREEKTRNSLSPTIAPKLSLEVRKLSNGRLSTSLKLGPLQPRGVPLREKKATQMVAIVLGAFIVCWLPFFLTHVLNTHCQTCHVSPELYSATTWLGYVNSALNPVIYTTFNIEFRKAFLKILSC
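Cells plated overnight at 1500 cells/well, then exposed to library compounds with dopamine controls for 90 minutes at 37 degrees C. DiscoveRx reagent added for 30–60 minutes at room temperature; luminescence read, quantitative HTS format.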
D1 ag: agonists of human D1 dopamine receptor; P21728; HEK293 T-REx D1 cells, calcium flux, agonist mode; activation, % at 2 µM; hit rate 1% among 360,000; AID 504660; in the data active = activation above about 30%
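Tetracycline-induced HEK293 TREx D1 cells, force-coupled to calcium signalling, were dye-loaded with a no-wash calcium kit. Compound was pin-added after a 10 s baseline. Fluorescence was read kinetically at 1 cycle/s for 180 s, with calcium rises flagged as agonism.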
DRD3 agonist: activates the human D3 dopamine receptor | hit rate 0.58% among 410,000 | AID 652048 | P35462 | D3R DiscoveRx beta-arrestin cells, luminescence, 90 min | max activation, %; in the data active = max activation above about 30%
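Agonist mode: compounds and dopamine controls were applied to plated cells for 90 min at 37 degrees C after an overnight attachment at 1500 cells/well. Luminescent read-out followed 30 - 60 minutes at room temperature with DiscoveRx detection reagent.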
D1 PAM: potentiators of human D1 dopamine receptor. HEK293 TREx D1 cells, calcium flux, dopamine EC20 potentiation. potentiation, % at 10 µM. hit rate 0.036% among 360,000; in the data active = potentiation above about 30%
D1 antagonist: human D1 dopamine receptor antagonism | P21728 | AID 504652 | activity change, negative = inhibition, % at 10 µM | hit rate 3.2% among 360,000 | HEK293 TREx D1 cells, calcium flux, dopamine EC80; stronger effect = lower value; in the data active = activity change below about -30%
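Calcium flux readout: force-coupled, inducible Hek293 Trex D1 line, cells induced overnight at 30 C with tetracycline, dye-loaded 30–90 min at RT. Antagonism scored against EC80 dopamine challenge given 180 s after compound.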
Numbers stand for hits; n = inactive; x = no result shown.

SMILES | D3 antag | D1 ag | DRD3 agonist | D1 PAM | D1 antagonist
O=C(c1nc(-c2ccc(Cl)cc2)n2c1CCCCC2)N1CCN(c2ccccc2)CC1 | x | n | n | n | n
Cc1ccc(CC(=O)Nc2ccc(F)c([N+](=O)[O-])c2)cc1C | n | n | n | n | -35
CC(=O)c1ccc(Oc2ccc(C(C)=O)cc2)cc1 | n | n | n | n | n
O=C(Nc1nc(-c2cccc([N+](=O)[O-])c2)cs1)C(c1ccccc1)c1ccccc1 | -53 | n | n | n | n
COc1ccc(NC(=O)C2CCCO2)cc1 (configuration not stated) | n | n | n | n | n
O=C(O)CC1Sc2ccccc2NC1=O (configuration not stated) | n | n | n | n | n
Cn1cc(SCC(=O)Nc2ccc3c(c2)OCCO3)c2ccccc21 | n | n | n | n | -39
COc1ccc(-n2c(SCc3ccccc3F)nc3c([nH]c4ccccc43)c2=O)cc1OC | x | n | n | n | n
COc1cc2[nH]c(=O)n(CCCC(=O)N3CC=C(c4ccccc4)CC3)c(=O)c2cc1OC | n | n | n | n | n
CCn1c(/C=C/c2ccccc2)nc2ccccc21 | n | n | n | n | -39.4
CCN(Cc1ccccc1)c1ccc(N=Nc2nn(C)c(C)c2[N+](=O)[O-])cc1 | -50.8 | n | n | n | n
Cc1ccc(C(=O)N/C(=C\c2cccc([N+](=O)[O-])c2)C(=O)NC(Cc2ccccc2)C(=O)O)cc1 (configuration not stated) | n | n | n | n | n
O=C(c1ccccc1Cl)N1CCNCC1 | n | n | n | n | n
Cc1ccc(NC(=S)NCCO)c(C)c1 | -56 | n | n | n | n
Cc1ccc(CNC(=O)c2ccc(Cn3nc(C)c(Cl)c3C)o2)cc1 | -53 | n | n | n | n
Cc1ccc(NC(=O)CCSc2nc(-c3ccc4c(c3)OCO4)cc(C(F)(F)F)n2)cc1 | x | n | n | n | n
COc1ccc(-c2nc(CN3CCC(C(=O)NCCc4ccccc4)CC3)c(C)o2)cc1OC | x | n | n | n | n
O=Cc1coc2ccc3ccccc3c2c1=O | n | n | n | n | n
O=C(CSc1nccn1-c1ccc(Cl)cc1)Nc1ccc2c(c1)OCO2 | n | n | n | n | -49
O=C(NNC(=S)Nc1ccccc1)NNC(=S)Nc1ccccc1 | -70 | n | n | n | n
O=C(NCc1ccccc1)c1cc(C2CCCCN2C(=O)c2ccc3c(c2)CCO3)on1 (configuration not stated) | n | x | n | x | x
CCc1ccc(CN2CCC(C(=O)Nc3ccc(Oc4ccccc4)nc3)CC2)o1 | n | 37 | n | n | n
CCCCCCC(C)n1[nH]c(=O)cc1N (configuration not stated) | n | n | n | n | -31.6
Fc1ccc(F)c(Nc2c3c(nc4ccc(Cl)cc24)CCC3)c1 | x | n | n | n | n
COc1cc2c(-c3cccc(Cl)c3)nc3c(c(C)nn3-c3ccccc3)c2cc1OC | x | n | n | n | n
SMILES | D3 antag | D1 ag | DRD3 agonist | D1 PAM | D1 antagonist
COc1cc(/C=C2\COC/C(=C\c3ccc(O)c(OC)c3)C2=O)ccc1O | -90 | n | n | n | n
CCOc1ccc(-n2nc(CO)c(C(=O)NCCCc3ccccc3)n2)cc1 | x | n | n | n | n
COc1ccccc1N1CCN(CCCN2C(=O)C3CCCCN3C2=O)CC1 (configuration not stated) | -66 | x | n | x | x
COc1ccc(-c2nc(NC(=O)Cn3ccc(C(F)(F)F)n3)sc2C)cc1 | n | n | n | n | -40
COc1ccc(CNC(=O)C(c2ccc(C)o2)N(Cc2cccs2)C(=O)Cc2cccs2)cc1 (configuration not stated) | -57 | n | n | n | n
C=CCn1c(Oc2ccc(C=O)cc2OCC)nc2c1c(=O)n(C)c(=O)n2C | n | n | n | n | -61
CC1CCN(CCOc2ccc(OCc3ccccc3)cc2)CC1 | n | 33 | n | n | -41
COC(=O)C1=C(C(=O)OC)[C@@H]2N(C)c3ccccc3[C@@]23C[C@@H](CO)N(C(=O)c2cccs2)C3=N1 | -51 | x | n | x | x
O=C1C2CC=CCC2C(=O)N1Cc1ccccc1 (configuration not stated) | n | n | n | n | n
CC(=O)c1ccc(OCCCC(=O)Nc2ccc(C)c(S(=O)(=O)N3CCCCC3)c2)cc1 | n | n | n | n | -36
O=S(=O)(NCCc1ccccc1)c1cccc(S(=O)(=O)N2CCOCC2)c1 | n | n | n | n | n
COC(=O)c1cccc(NC2CC(=O)N(c3ccc(OC)c(OC)c3)C2=O)c1 (configuration not stated) | n | n | n | n | -33
